Compounds without any hit were thinned out: in the full panel of roughly 83,000, 20% have a hit.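 Testing used 96-well plates and a 48-hour single-concentration exposure. Example: -40 means 40% of the starting cells died.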 Calls of active or inactive are those of the source. Rule for the calls: active = growth percent below 10; inactive = the rest.

This assay concerns KM12 colon. Briefly: NCI-60 one-dose screen, 48 h (100 = growth as untreated, 0 = no growth, -100 = all killed). The note with it: 10 µM unless noted.
With `S=c1[nH]cccc1-c1nnc2n1Nc1nc3ccccc3cc1CS2`, the growth was 109% (inactive).

Take `O=C(Nc1cccc(Cl)c1)c1cc(Cl)ccc1O`: the growth is 5.13% (active).

As for `CCc1c(Nc2ccc(C)cc2)[nH]c(N)nc1=S`, the growth is 104% (inactive).

Take `CCN(CC)CCCC(C)Nc1cc(-c2cccc(OC(F)(F)F)c2)nc2ccc(N3CCCC3)cc12` (stereo not given): the growth is 7.78% (active).

For the compound `COc1ccc(C(=O)/C=C/c2ccc(OCc3ccccc3)c(OC)c2)cc1OC`, the growth is 36.5% (inactive).

Regarding `CC[C@H](C)[C@@H]1NC(=O)[C@H](Cc2ccc(O)cc2)N(C)C(=O)[C@H](Cc2ccccc2)NC(=O)CN(C)C(=O)[C@@H]2CCCN2C(=O)[C@@H](Cc2ccccc2)N(C)C(=O)[C@H](CC(C)C)NC1=O`, the growth is 1.4% (active).

For the compound `NC(=S)N/N=C/c1ccc(OC(=O)COc2cc(Cl)c(Cl)cc2Cl)cn1`, the growth was 70.9% (inactive).

`COc1ccccc1Nc1cc(O)c2c(=O)cc(-c3ccccc3)oc2c1`: the growth is 36.2% (inactive).

As to `O=c1[nH]nc(-c2ccc(Cl)cc2)cc1Cc1cccc([N+](=O)[O-])c1`, the growth was 93.3% (inactive).

For the compound `COc1ccc(C(=O)c2cc3c(N)c(C(=O)Nc4ccc(Cl)cc4)sc3nc2C)cc1`, the growth was 70.2% (inactive).

Turning to `O=CNc1cc(Cl)cc(Cl)c1`, the growth is 101% (inactive).

Take `O=C(Nc1ccc(Cl)cc1)Nc1ccc(Cl)c(Cl)c1`: the growth is 6.34% (active).

For the compound `c1ccc(-c2nn(-c3ccccc3)[n+](-c3cccc4ccccc34)n2)cc1`, the growth was 10.1% (inactive).

In the case of `Fc1ccc(C2CC(c3cccc(Nc4ccncc4)c3)=NN2c2ccc(Cl)cc2)cc1` (stereo not given), the growth is 19.5% (inactive).

Turning to `O=C1Nc2cc(-c3ccncc3)ccc2/C1=C/c1ccc[nH]1`, the growth was 33.1% (inactive).

Regarding `CC1=CC2(C)/C=C(C)/C=C\CC(O)/C=C3/C=CC(=C4C(=O)OC2(CC1C)C4=O)OC3` (stereo not given), the growth is 10.2% (inactive).

On to `COc1ccc(C(=O)/C=C/c2cn(Cc3ccc(Cl)cc3)c3ccccc23)cc1`, for which the growth was 32.2% (inactive).

With `CC(C)(C#N)N1CCN(c2ccccc2Cl)CC1`, the growth was 106% (inactive).

As to `CN1CCN(c2cc(F)c(NC3=C(Cl)C(=O)c4ncccc4C3=O)c(F)c2)CC1`, the growth is 82.4% (inactive).

Turning to `CC(C)CCSc1nc(NNC(N)=O)c(C#N)c(-c2ccccc2)n1`, the growth was 110% (inactive).

For the compound `Nc1c(Cl)cc([N+](=O)[O-])cc1Br`, the growth is 103% (inactive).

In the case of `CC1(C)CN(c2cnc(C(=O)Nc3cc(F)cc4cccnc34)cn2)CCN1`, the growth was 91.7% (inactive).

Turning to `O=C(CNCCO)Nc1ccc2ncnc(Nc3ccc(OCc4cccc(F)c4)c(Cl)c3)c2c1`, the growth is 87% (inactive).

For `COc1ccc(C(O)c2cc3c(N)c(C(=O)Nc4ccccc4)sc3nc2C)cc1` (stereo not given), the growth is 3.05% (active).

For the compound `Cc1cc(NC(=O)c2cnc(N3CCN(CCOCCOCCOCCOCCC(=O)N[C@H](C(=O)N4C[C@H](O)C[C@H]4C(=O)N[C@@H](C)c4ccc(-c5scnc5C)cc4)C(C)(C)C)CC3)cn2)c2ncccc2c1`, the growth was -64.6% (active).

As to `NC(=O)CN1CCN(c2ccccc2Cl)CC1`, the growth was 109% (inactive).

Turning to `c1ccc(-c2nn(-c3ccccc3)[n+](-c3ccccc3-c3ccccc3)n2)cc1`, the growth is 9.9% (active).

For `O=C(N/N=C/c1cccnc1)c1ccccc1Nc1cccc(C(F)(F)F)c1`, the growth is 88.2% (inactive).

`O=C(Nc1cccc(C2=NCCN2)c1)c1ccc(OCCCOc2ccc(C(=O)Nc3cccc(C4=NCCN4)c3)cc2)cc1`: the growth was 14.2% (inactive).

On to `O=S(=O)(NCCCNc1nccc(-c2c(-c3ccc(F)c(O)c3)nc3sccn23)n1)c1ccc(F)cc1`, for which the growth was 10.4% (inactive).

Take `CCc1c(Nc2ccc(C)cc2)nc(N)[nH]c1=O`: the growth is 102% (inactive).

For `O=C(Nc1ccc2ncnc(Nc3ccc(Oc4cccc(F)c4)c(Cl)c3)c2c1)c1ccc(CN2CCOCC2)cc1`, the growth is 24.6% (inactive).

Turning to `Cc1ccc(Nc2cc(=S)nc(N)[nH]2)cc1C`, the growth was 102% (inactive).

On to `COc1ccc(Nn2c(SCC(=O)Nc3nc(-c4ccc(Cl)cc4)cs3)nc(C)c2C)cc1`, for which the growth is 43.1% (inactive).

As for `CC(O)(CO)c1ccccc1` (stereo not given), the growth was 103% (inactive).

Values taken from PubChem BioAssay (NCI).
